NIH3T3 tox: NIH 3T3 cell cytotoxicity; AID 1345082; 94,000 compounds, 4.3% hits; NIH 3T3 viability, CellTiter-Glo ATP luminescence, 48-72 h; Potency, µM (titrated, usually from 96.7 µM), hits mostly inhibitors; further: nearly all actives have a fitted effect of over 55% in size
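Luminescent ATP readout (CellTiter-Glo, 10 min RT) after 48 or 72 hr compound exposure of NIH 3T3 cells seeded at 400 cells/well in 1536-well format; quantitative HTS.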
GPT2 inhibitor: GPT2 alanine aminotransferase inhibition | 100,000 compounds, 0.25% hits | Q8TD30 | Potency, µM (series often up to 57.7 µM), hits mostly inhibitors | Recombinant GPT2, coupled pyruvate oxidase/HRP Amplex Red fluorescence; further: nearly all actives have a fitted effect of over 60% in size
Target sequence (Q8TD30 whole entry, looked up): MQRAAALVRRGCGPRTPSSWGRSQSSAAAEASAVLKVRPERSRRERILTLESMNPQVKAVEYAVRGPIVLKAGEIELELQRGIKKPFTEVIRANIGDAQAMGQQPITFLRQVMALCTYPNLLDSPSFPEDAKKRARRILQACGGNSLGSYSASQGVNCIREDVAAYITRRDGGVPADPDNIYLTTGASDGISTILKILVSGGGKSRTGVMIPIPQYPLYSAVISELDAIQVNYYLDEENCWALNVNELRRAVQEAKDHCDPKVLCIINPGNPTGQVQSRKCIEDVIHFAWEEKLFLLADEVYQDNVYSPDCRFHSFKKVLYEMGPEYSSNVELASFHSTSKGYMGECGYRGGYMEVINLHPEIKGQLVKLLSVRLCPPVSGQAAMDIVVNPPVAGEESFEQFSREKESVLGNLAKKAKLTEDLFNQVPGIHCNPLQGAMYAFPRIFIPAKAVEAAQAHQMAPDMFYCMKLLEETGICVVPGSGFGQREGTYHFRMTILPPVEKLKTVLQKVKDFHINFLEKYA
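GPT2 10ng/uL, a-KG 250uM, L-Ala 2mM, HEPES pH7.5 + 0.0001% Tween; 30 min RT. Then Amplex mix (PO/HRP/ThPP), 30 min RT dark, fluorescence. AOA 50uM used as positive control.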
Luciferase inh: inhibitors of firefly (Photinus pyralis) luciferase; purified P. pyralis luciferase, luminescence, biochemical; P08659; Potency, µM (doses to about 115 µM), actives largely listed as inhibitors; 76,000 compounds, 2.5% hits; further: nearly all actives have a fitted effect of over 65% in size
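Purified P. pyralis luciferase (10nM final) in 50mM Tris acetate pH 7.5, 10mM Mg acetate, 0.01% Tween-20, 0.05% BSA with 10uM D-luciferin and 10uM ATP. Compounds titrated qHTS. Luminescence imaged on CCD.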
HEK293 tox: cytotoxic compounds in HEK 293 cells | 94,000 compounds, 6.6% hits | AID 1345083 | HEK 293 viability, ATP luminescence (CellTiter-Glo), 48-72 h | Potency, µM (titrated, usually from 115 µM), most hits filed as inhibitors; further: nearly all actives have a fitted effect of over 60% in size
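qHTS cytotoxicity; HEK 293, 250 cells/well; compound pinned; 48 or 72 hr, 37 degree Celsius, 5% CO2, 95% humidity; CellTiter-Glo, 10 min RT; luminescence (ATP).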
hNpr1 antagonist: human Npr1 receptor antagonism; P16066; 76,000 compounds, 1.6% hits; Potency, µM (highest dose often 46.3 µM), actives largely listed as inhibitors; HEK293 hNpr1 GloSensor cGMP, ANP-stimulated luminescence; calls by dose curve; further: nearly all actives have a fitted effect of over 60% in size
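Compound pre-incubated 30 min at room temperature on GloSensor-loaded HEK293 cells stably carrying hNpr1 and the pGS-40F cGMP biosensor. Stimulation uses hNppA at 0.1 nM final; luminescence is taken at baseline and 20 min post-agonist.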
Each line names hits and unclear results; the compound was inactive in the other large screens. Shown are actives, neighbours in structure and some others; about 10% of the full set was active somewhere. Unless noted, the call rests on the fitted dose curve; in most records, active means well fitted curve in the direction sought with a large enough effect; inconclusive means small, poorly fitted or top-dose-only effect, or another doubt; inactive means no such curve, though single readings can be large; an effect the other way counts as inactive or inconclusive.

CCN1c2cc(C(=O)Nc3cccc(C(C)C)c3)ccc2C(=O)N2CCCCCC21 (stereo not drawn)	NIH3T3 tox 31.6µM, HEK293 tox 28.2µM
Cc1nnc(-c2cc(-c3ccc(N4CCOCC4)cc3)ccn2)n1C1CCCCC1	NIH3T3 tox inconclusive, Luciferase inh inconclusive, HEK293 tox 79µM
O=C(NCCc1cnc[nH]1)c1nc(-c2ccccc2)cc2[nH]ccc12	NIH3T3 tox inconclusive, HEK293 tox inconclusive
COCCCNc1cc(-c2cccc(C(F)(F)F)c2)nc2c(C)noc12	NIH3T3 tox inconclusive, HEK293 tox 79µM
COCCN1CCCCCC(O)c2cc(C(=O)Nc3cc(C)ccc3OC)ccc21 (stereo not drawn)	NIH3T3 tox inconclusive, Luciferase inh inconclusive, HEK293 tox 44.7µM
CC(C)NC(=O)NC[C@H]1O[C@@H](CO)[C@@H](O)[C@H]1N(C)CCc1ccccn1	none
O=C(c1nc(-c2ccc(Cl)nc2)c2ccccn12)N1CCOCC1	NIH3T3 tox inconclusive (no result: Luciferase inh, hNpr1 antagonist)
Cc1ccc(N2Cc3c(NCCc4ccc(F)cc4)ncnc3N(C)CC2=O)cc1	NIH3T3 tox 35.5µM, GPT2 inhibitor inconclusive, HEK293 tox inconclusive
O=c1cc(N2CCOCC2)oc2c(NCc3ccc(F)cc3)nccc12	NIH3T3 tox 25.1µM, HEK293 tox inconclusive
C=CCN(C)C(=O)[C@@H](C)C1CC[C@@]2(C)Cc3sc(NC(=O)C4CC4)nc3[C@@H](C)[C@@H]2[C@H]1O (stereo partly drawn)	none
CCOC(=O)C1=C(C)N(Cc2ccc(C(=O)N3CCCCC3)cc2)C(=O)CC1c1cccc(C)c1 (stereo not drawn)	NIH3T3 tox inconclusive, HEK293 tox 40µM, hNpr1 antagonist inconclusive
O=[S+]([O-])(c1ccccc1)N1CCNc2cnc(Nc3cccc(F)c3)nc2C1	NIH3T3 tox inconclusive, HEK293 tox 89µM, hNpr1 antagonist inconclusive
COc1ccc(CNc2cc3c(cn2)CN(Cc2ccccc2)CCN3)cc1OC	NIH3T3 tox 39.8µM, HEK293 tox 63.1µM
CCOc1ccc(CC(=O)NCCn2ccn3nc(-c4cccc(OC)c4)cc3c2=O)cc1	NIH3T3 tox inconclusive, Luciferase inh inconclusive, HEK293 tox inconclusive
N#CC1(c2ccc(-c3cccc(CN4CCOCC4)c3)cc2)CCCC1	NIH3T3 tox inconclusive, Luciferase inh 35.5µM, HEK293 tox inconclusive
Cc1ccccc1-c1nccn2c(C3CN(C(=O)c4cc5ccccc5[nH]4)C3)ncc12	NIH3T3 tox 79.4µM, Luciferase inh inconclusive, HEK293 tox 89.1µM
CCC1CCCCN1CCNC(=O)c1cc2c(s1)CN(C1CCCC1)C2 (stereo not drawn)	NIH3T3 tox inconclusive, Luciferase inh inconclusive, HEK293 tox inconclusive
CC(C)=CCC1(CO)CCCN(Cc2[nH]c3ccc(F)cc3c2C)C1 (stereo not drawn)	NIH3T3 tox 22µM, HEK293 tox 20µM
CCOc1cccc(-c2nc(C(=O)Nc3ccc(OC)cc3)cs2)c1	NIH3T3 tox inconclusive, Luciferase inh inconclusive, HEK293 tox inconclusive
CN(CCc1ccccn1)c1cc(C2CC(O)C2)ncn1 (stereo not drawn)	Luciferase inh inconclusive
COc1ccc(C2Cn3cnc(C(=O)N4CCC(C(=O)NCC5CCCO5)CC4)c3CO2)cc1 (stereo not drawn)	none
CC(C)CNc1ccc2c(n1)C(C)(C(=O)Nc1cccnc1)CN(Cc1ccccc1)C2 (stereo not drawn)	NIH3T3 tox 28.2µM, HEK293 tox 50.1µM
O=C(CN1C(=O)C(c2ccccc2)=NC12CCCC2)NCc1ccc(F)cc1	NIH3T3 tox inconclusive, HEK293 tox 39.8µM
CC(=O)c1cccc(NC(=O)CN2C(=O)NC(c3ccc(C)cc3)C3=C2COC3=O)c1 (stereo not drawn)	HEK293 tox inconclusive
COc1ccc2nc([C@H]3CCN(Cc4ccccc4)C3)[nH]c2c1	NIH3T3 tox inconclusive, Luciferase inh 22µM, HEK293 tox inconclusive
CN(C(=O)c1ccc[nH]c1=O)C1CCc2nn(C)c(=O)n2CC1 (stereo not drawn)	none
Clc1ccc(-c2noc([C@@H]3Cc4nc[nH]c4CN3CC3CCCCC3)n2)cc1	NIH3T3 tox 28.2µM, HEK293 tox 50.1µM
